# Measured values published in article PMC7862700, “An all-to-all approach to the identification of sequence-specific readers for epigenetic DNA modifications on cytosine”.
# Experiments:
# Assay in all cases: DAPPL (digital affinity profiling via proximity ligation, sequencing); 10 mM Tris-HCl pH 7.5, 50 mM NaCl, 1 mM DTT, 4% glycerol, room temperature, 30 min; GST-TFs on glutathione beads, 16-mer random dsDNA library, 0.1% formaldehyde crosslink after washing; high values mean tight binding
# FLI1 = molecular target: T1, FLI1 (Homo sapiens, UniProt Q01543 1-452); conditions: protein: recombinant; tags: N-terminal GST; dsDNA, one strand shown
# T1 sequence: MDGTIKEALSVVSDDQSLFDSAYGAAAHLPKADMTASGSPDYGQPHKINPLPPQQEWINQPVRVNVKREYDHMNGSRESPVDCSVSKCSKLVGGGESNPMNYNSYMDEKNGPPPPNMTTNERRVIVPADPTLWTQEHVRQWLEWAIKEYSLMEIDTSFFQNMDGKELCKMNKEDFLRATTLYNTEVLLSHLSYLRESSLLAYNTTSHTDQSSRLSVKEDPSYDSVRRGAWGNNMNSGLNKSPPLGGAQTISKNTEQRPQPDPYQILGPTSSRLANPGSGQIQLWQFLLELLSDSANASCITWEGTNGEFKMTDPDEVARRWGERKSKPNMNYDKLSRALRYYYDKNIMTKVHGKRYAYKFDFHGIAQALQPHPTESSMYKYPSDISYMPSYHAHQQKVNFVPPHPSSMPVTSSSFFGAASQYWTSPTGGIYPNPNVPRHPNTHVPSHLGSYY
# Method in brief: (§1)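 Sequencing on an Illumina NextSeq500 followed washing, crosslinking with 0.1% formaldehyde, proximity ligation (BsaI/T4 ligase, 1 h, 37 °C) and PCR amplification of pools that had been incubated for 30 min at room temperature with 200 nmole of a random double-stranded 16-mer DNA library in Tris/NaCl/DTT/glycerol buffer. Each pool held DNA-barcoded human transcription factors, expressed in yeast as GST fusions and captured on glutathione beads, plus a tag-only sample. Binding signal is a hexamer's read frequency for a factor divided by its frequency in the tag-only sample.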
# ELK1 = molecular target: T2, ELK1 (Homo sapiens, UniProt P19419 1-428); conditions: protein: recombinant; tags: N-terminal GST; dsDNA, one strand shown
# T2 sequence: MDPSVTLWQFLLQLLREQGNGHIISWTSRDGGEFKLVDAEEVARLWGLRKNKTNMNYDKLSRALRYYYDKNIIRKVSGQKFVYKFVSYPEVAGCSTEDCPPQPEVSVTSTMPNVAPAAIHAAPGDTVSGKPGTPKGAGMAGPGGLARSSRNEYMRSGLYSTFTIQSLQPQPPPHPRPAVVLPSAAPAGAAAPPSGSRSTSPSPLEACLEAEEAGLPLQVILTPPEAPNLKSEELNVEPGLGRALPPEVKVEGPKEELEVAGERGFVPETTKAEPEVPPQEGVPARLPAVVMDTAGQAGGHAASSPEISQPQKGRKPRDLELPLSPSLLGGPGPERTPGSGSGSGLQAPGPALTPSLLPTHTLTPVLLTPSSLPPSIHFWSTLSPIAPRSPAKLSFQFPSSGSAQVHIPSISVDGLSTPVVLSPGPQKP
# Method in brief: as §1
# GABPA = molecular target: T3, GABPA (Homo sapiens, UniProt Q06546 1-454); conditions: protein: recombinant; tags: N-terminal GST; dsDNA, one strand shown
# T3 sequence: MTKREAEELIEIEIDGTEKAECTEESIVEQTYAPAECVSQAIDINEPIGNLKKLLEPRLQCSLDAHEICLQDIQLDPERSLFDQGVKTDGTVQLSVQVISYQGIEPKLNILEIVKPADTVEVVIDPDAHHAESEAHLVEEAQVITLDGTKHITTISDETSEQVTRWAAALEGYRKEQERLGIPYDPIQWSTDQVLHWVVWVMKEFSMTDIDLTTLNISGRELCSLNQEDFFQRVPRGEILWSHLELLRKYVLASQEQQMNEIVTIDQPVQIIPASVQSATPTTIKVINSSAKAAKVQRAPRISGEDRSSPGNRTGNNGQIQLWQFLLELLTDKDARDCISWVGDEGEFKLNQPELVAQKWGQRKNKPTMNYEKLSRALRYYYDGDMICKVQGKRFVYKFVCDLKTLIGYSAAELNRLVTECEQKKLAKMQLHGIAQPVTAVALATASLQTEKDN
# Method in brief: as §1
# ERG = molecular target: T4, ERG (Homo sapiens, UniProt P11308 1-479); conditions: protein: recombinant; tags: N-terminal GST; dsDNA, one strand shown
# T4 sequence: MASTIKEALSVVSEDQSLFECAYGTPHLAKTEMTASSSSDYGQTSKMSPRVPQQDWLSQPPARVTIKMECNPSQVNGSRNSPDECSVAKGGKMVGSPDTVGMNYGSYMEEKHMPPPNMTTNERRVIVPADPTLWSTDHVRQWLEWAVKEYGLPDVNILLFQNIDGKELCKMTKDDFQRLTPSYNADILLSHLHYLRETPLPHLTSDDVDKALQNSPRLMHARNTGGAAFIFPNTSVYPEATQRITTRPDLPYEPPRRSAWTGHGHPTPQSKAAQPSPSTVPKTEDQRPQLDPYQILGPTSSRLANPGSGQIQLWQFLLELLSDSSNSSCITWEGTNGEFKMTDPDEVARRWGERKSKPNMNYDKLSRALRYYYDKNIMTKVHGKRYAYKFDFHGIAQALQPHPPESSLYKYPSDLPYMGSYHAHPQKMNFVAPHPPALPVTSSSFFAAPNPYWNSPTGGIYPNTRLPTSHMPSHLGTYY
# Method in brief: as §1
# ELF1 = ELF1 (Homo sapiens, UniProt P32519 1-619); conditions: protein: recombinant; tags: N-terminal GST; dsDNA, one strand shown
# Method in brief: as §1
# EHF = molecular target: T5, EHF (Homo sapiens, UniProt Q9NZC4 1-300); conditions: protein: recombinant; tags: N-terminal GST; dsDNA, one strand shown
# T5 sequence: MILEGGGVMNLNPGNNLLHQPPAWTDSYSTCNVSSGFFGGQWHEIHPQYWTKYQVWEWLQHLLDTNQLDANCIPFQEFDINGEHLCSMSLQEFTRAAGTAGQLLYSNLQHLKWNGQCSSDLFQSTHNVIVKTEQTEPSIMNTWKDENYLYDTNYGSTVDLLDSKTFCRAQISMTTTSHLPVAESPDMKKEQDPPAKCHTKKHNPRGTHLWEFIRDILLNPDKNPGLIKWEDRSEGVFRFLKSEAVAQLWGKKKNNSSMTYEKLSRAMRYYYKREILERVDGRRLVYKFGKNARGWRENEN
# Method in brief: as §1
# SPI1 = SPI1 (Homo sapiens, UniProt P17947 1-270); conditions: protein: recombinant; tags: N-terminal GST; dsDNA, one strand shown
# Method in brief: as §1
# SPIB = SPIB (Homo sapiens, UniProt Q01892 1-262); conditions: protein: recombinant; tags: N-terminal GST; dsDNA, one strand shown
# Method in brief: as §1
# ELK3 = molecular target: T6, ELK3 (Homo sapiens, UniProt P41970 1-407); conditions: protein: recombinant; tags: N-terminal GST; dsDNA, one strand shown
# T6 sequence: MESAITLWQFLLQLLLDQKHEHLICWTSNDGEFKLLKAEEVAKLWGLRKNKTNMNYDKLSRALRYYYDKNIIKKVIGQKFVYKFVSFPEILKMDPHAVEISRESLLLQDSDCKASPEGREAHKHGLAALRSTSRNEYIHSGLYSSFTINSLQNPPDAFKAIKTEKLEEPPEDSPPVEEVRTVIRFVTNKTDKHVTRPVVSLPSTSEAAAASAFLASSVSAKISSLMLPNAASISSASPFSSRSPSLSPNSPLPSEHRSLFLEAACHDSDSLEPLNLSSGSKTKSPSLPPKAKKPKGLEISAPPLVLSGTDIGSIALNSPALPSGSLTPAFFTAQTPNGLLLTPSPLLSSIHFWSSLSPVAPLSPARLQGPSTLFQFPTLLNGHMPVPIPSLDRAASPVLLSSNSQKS
# Method in brief: as §1
# FEV = molecular target: T7, FEV (Homo sapiens, UniProt Q99581 1-238); conditions: protein: recombinant; tags: N-terminal GST; dsDNA, one strand shown
# T7 sequence: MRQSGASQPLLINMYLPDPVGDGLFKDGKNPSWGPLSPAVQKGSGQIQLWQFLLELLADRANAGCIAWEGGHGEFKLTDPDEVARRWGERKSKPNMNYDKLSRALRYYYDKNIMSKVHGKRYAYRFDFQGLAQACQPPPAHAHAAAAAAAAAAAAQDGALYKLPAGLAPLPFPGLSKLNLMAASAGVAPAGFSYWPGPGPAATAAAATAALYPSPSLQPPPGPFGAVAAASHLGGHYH
# Method in brief: as §1
# ETV5 = ETV5 (Homo sapiens, UniProt P41161 1-510); conditions: protein: recombinant; tags: N-terminal GST; dsDNA, one strand shown
# Method in brief: as §1
# HSF1 = HSF1 (Homo sapiens, UniProt Q00613 1-529); conditions: protein: recombinant; tags: N-terminal GST; chain copies: 3; dsDNA, one strand shown
# Method in brief: as §1
# SPIC = molecular target: T8, SPIC (Homo sapiens, UniProt Q8N5J4 1-248); conditions: protein: recombinant; tags: N-terminal GST; dsDNA, one strand shown
# T8 sequence: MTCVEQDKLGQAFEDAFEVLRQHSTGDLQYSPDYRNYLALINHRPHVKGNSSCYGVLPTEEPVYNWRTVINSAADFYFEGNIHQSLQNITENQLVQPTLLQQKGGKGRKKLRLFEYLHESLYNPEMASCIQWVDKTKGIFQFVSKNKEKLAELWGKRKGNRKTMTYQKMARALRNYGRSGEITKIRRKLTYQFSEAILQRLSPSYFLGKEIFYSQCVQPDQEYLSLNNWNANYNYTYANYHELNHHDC
# Method in brief: as §1
# ELF4 = ELF4 (Homo sapiens, UniProt Q99607 1-663); conditions: protein: recombinant; tags: N-terminal GST; dsDNA, one strand shown
# Method in brief: as §1
# ELK4 = molecular target: T9, ELK4 (Homo sapiens, UniProt P28324-2 1-405); conditions: protein: recombinant; tags: N-terminal GST; dsDNA, one strand shown
# T9 sequence: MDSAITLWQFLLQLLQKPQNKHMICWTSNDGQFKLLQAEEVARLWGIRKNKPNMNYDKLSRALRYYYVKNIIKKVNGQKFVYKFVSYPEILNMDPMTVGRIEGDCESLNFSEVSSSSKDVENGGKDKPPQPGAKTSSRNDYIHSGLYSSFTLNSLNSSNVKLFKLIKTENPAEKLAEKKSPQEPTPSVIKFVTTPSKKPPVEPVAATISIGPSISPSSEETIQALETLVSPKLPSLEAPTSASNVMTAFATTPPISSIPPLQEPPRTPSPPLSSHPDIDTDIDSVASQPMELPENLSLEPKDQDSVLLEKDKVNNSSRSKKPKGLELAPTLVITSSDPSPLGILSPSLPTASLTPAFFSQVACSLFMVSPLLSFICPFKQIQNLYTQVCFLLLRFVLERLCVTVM
# Method in brief: as §1
# ETV2 = molecular target: T10, ETV2 (Homo sapiens, UniProt O00321 1-342); conditions: protein: recombinant; tags: N-terminal GST; dsDNA, one strand shown
# T10 sequence: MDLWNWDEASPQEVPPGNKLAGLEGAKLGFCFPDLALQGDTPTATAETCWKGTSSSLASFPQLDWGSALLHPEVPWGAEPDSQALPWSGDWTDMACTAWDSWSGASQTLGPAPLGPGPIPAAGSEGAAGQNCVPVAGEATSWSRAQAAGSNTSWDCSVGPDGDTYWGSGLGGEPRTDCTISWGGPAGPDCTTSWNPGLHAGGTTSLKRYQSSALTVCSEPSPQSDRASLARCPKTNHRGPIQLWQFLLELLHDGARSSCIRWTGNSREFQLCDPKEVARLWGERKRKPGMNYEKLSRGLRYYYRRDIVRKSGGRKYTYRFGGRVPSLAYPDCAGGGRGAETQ
# Method in brief: as §1
# ELF3 = molecular target: T11, ELF3 (Homo sapiens, UniProt P78545 1-371); conditions: protein: recombinant; tags: N-terminal GST; dsDNA, one strand shown
# T11 sequence: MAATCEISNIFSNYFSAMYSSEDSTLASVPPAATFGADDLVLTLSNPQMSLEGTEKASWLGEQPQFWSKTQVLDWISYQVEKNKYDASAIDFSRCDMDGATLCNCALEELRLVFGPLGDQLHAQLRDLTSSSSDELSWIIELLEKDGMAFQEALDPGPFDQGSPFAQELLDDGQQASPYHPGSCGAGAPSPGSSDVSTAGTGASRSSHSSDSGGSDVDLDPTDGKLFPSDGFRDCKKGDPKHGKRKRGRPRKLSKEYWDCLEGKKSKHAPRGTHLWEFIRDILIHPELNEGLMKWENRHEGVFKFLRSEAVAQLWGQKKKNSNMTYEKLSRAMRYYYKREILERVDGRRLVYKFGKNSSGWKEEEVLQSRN
# Method in brief: as §1
# CRX = CRX (Homo sapiens, UniProt O43186 1-299); conditions: protein: recombinant; tags: N-terminal GST; dsDNA, one strand shown
# Method in brief: as §1
# ETV1 = ETV1 (Homo sapiens, UniProt P50549 1-477); conditions: protein: recombinant; tags: N-terminal GST; dsDNA, one strand shown
# Method in brief: as §1
# Chain of HSF1 (Q00613 whole entry): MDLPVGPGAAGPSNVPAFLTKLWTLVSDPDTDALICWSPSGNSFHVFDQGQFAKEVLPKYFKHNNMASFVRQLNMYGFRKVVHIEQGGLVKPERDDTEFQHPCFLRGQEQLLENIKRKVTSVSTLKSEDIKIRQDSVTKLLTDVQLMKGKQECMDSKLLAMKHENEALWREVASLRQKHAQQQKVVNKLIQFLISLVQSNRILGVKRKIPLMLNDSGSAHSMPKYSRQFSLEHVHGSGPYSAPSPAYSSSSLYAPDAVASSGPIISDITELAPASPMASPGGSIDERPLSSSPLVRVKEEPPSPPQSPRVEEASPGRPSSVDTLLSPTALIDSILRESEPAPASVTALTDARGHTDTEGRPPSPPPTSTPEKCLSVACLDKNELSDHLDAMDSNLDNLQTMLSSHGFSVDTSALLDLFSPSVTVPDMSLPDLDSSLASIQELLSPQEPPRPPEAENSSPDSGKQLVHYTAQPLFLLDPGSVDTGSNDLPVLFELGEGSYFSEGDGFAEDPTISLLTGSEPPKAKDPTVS
# Chain of ELF4 (Q99607 whole entry): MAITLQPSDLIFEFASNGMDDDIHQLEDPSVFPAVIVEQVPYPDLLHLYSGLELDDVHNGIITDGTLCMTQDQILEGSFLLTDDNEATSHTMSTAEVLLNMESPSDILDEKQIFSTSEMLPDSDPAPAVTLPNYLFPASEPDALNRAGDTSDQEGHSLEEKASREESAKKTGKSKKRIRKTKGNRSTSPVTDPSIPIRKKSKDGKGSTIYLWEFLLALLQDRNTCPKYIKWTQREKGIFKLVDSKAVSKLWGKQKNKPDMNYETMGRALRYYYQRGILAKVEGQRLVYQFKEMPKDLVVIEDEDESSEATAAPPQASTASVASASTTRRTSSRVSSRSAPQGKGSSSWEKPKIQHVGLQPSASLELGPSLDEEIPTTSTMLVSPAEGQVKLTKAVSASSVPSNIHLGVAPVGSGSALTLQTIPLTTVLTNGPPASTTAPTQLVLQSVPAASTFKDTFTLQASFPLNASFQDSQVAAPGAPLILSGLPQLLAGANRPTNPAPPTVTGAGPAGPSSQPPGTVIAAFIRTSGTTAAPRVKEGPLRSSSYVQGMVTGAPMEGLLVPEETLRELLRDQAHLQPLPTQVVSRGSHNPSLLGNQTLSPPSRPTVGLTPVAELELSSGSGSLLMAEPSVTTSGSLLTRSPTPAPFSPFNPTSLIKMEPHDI
# Chain of SPIB (Q01892 whole entry): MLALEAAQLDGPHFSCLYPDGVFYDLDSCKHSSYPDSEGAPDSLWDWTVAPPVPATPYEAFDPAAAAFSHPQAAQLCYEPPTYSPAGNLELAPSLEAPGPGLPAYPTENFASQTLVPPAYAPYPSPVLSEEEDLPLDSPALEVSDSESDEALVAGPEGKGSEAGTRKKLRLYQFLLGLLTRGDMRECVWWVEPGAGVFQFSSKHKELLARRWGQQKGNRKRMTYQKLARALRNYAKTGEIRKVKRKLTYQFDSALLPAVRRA
# Chain of ELF1 (P32519 whole entry): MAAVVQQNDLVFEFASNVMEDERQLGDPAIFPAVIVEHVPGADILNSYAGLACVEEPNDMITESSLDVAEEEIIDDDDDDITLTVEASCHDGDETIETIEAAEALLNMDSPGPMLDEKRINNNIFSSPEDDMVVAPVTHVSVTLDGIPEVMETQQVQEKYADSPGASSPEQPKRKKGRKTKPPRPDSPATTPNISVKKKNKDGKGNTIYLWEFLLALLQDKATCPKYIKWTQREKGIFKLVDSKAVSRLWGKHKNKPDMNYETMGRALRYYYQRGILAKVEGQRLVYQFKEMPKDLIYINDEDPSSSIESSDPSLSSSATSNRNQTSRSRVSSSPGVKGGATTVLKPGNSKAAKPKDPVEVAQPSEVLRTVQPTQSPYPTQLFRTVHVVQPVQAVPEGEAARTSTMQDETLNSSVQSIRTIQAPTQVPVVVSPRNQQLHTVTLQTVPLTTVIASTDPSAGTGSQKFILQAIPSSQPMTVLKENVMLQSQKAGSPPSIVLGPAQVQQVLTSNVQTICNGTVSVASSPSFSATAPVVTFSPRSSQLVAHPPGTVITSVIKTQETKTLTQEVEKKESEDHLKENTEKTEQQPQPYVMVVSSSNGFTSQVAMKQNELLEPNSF
# Chain of CRX (O43186 whole entry): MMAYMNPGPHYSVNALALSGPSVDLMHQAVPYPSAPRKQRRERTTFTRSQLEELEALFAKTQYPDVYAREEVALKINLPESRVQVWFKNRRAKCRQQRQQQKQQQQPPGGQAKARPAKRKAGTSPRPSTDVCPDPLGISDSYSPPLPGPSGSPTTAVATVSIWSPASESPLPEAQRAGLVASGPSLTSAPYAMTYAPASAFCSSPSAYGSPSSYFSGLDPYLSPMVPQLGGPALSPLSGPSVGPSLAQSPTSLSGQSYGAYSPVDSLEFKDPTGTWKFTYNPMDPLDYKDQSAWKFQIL
# Chain of ETV5 (P41161 whole entry): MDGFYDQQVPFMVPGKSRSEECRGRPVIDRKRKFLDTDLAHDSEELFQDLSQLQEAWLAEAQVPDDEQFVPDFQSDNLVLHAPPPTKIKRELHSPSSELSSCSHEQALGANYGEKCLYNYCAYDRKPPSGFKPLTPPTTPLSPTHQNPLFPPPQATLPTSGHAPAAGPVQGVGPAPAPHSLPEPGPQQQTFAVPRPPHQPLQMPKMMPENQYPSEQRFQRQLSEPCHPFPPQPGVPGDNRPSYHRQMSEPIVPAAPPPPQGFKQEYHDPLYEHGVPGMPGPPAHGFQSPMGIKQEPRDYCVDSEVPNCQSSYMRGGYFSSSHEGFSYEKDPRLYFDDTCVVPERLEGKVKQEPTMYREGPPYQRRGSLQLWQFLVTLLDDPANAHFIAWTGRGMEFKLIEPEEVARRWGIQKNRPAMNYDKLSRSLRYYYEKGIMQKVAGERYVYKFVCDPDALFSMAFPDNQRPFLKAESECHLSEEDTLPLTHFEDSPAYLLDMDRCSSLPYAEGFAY
# Chain of ETV1 (P50549 whole entry): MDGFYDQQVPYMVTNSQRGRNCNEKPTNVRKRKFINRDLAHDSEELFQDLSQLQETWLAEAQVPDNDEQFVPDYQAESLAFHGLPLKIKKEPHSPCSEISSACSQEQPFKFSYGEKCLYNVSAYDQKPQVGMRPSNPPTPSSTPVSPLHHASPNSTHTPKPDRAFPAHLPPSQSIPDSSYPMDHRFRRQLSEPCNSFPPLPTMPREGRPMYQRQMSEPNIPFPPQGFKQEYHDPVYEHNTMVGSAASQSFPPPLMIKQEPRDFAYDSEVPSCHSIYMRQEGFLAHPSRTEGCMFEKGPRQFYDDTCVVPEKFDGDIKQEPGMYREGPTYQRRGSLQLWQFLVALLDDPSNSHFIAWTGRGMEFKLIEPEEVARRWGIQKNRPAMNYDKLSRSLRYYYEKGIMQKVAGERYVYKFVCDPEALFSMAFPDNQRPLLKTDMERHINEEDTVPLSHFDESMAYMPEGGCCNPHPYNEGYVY
sequence,measurement,setting,value
CTCCTT,binding signal,FLI1,"1.92 fold enrichment (6-mer frequency, TF over GST control)"
same,binding signal,ELK1,"1.72 fold enrichment (6-mer frequency, TF over GST control)"
same,binding signal,GABPA,"1.7 fold enrichment (6-mer frequency, TF over GST control)"
same,binding signal,ERG,"1.82 fold enrichment (6-mer frequency, TF over GST control)"
same,binding signal,ELF1,"1.94 fold enrichment (6-mer frequency, TF over GST control)"
same,binding signal,EHF,"1.64 fold enrichment (6-mer frequency, TF over GST control)"
same,binding signal,SPI1,"1.71 fold enrichment (6-mer frequency, TF over GST control)"
same,binding signal,SPIB,"1.82 fold enrichment (6-mer frequency, TF over GST control)"
same,binding signal,ELK3,"1.65 fold enrichment (6-mer frequency, TF over GST control)"
same,binding signal,FEV,"1.75 fold enrichment (6-mer frequency, TF over GST control)"
same,binding signal,ETV5,"1.62 fold enrichment (6-mer frequency, TF over GST control)"
same,binding signal,HSF1,"1.61 fold enrichment (6-mer frequency, TF over GST control)"
same,binding signal,SPIC,"1.86 fold enrichment (6-mer frequency, TF over GST control)"
same,binding signal,ELF4,"1.8 fold enrichment (6-mer frequency, TF over GST control)"
same,binding signal,ELK4,"1.67 fold enrichment (6-mer frequency, TF over GST control)"
same,binding signal,ETV2,"1.7 fold enrichment (6-mer frequency, TF over GST control)"
same,binding signal,ELF3,"1.96 fold enrichment (6-mer frequency, TF over GST control)"
same,binding signal,CRX,"1.57 fold enrichment (6-mer frequency, TF over GST control)"
same,binding signal,ETV1,"1.69 fold enrichment (6-mer frequency, TF over GST control)"
